According to PubChem BioAssay (EPA / NIEHS):
Inconclusive results are not listed. The source made the active and inactive calls. Rule for the calls: active = hit-call score of the fitted dose curve at least 0.9, where 1 is the maximum; inconclusive = response in the unintended direction; inactive = score below 0.9.

Key:
[1] = ATG_XTT_Cytotoxicity: Cytotoxicity Assessment in the Attagene TRANS-FACTORIAL HepG2 Assay (AID 2283584)
How it was run: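 Transfect HepG2 with GAL4-UAS reporter units, dose compound, incubate 24 h, then measure viable cell number by XTT. Fit concentration response against DMSO baseline.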

[2] = TOX21_p53_BLA_p2_viability: Viability Assessment in the Tox21 HCT-116 p53 Agonism Beta-lactamase Assay, Phase 2 (AID 2283591);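 note: actives lower the ATP signal meaning cytotoxicity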
How it was run: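 HCT-116 p53-bla cells (4000/well) rested 5 h at 37C, then received compounds in DMSO (217-fold dilution) for 16 h at 37C, 5% CO2. After the CCF4 read, CellTiter-Glo was added; ATP luminescence was read after 30 min at room temperature.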

[3] = molecular target: Cellular tumor antigen p53 (Homo sapiens) (UniProt P04637); assay: TOX21_p53_BLA_p2_ratio: Tox21 HCT-116 p53 Agonism Beta-lactamase Assay, Ratio, Phase 2 (AID 2283592)
Sequence of Cellular tumor antigen p53 (Homo sapiens) (P04637 whole entry, looked up): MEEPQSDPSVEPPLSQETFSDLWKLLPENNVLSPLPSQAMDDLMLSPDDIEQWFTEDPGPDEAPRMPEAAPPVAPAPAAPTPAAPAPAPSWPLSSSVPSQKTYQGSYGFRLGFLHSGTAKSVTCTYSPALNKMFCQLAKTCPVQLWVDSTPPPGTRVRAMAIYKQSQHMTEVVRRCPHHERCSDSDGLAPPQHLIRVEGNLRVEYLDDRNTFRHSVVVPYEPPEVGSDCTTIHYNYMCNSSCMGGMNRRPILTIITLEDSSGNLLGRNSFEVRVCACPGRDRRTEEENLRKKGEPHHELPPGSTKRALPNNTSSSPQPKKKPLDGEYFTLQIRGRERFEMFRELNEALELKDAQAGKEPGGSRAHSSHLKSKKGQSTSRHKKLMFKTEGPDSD
How it was run: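 An inducible beta-lactamase reporter in HCT116 cells signals p53 pathway activation. After 16 h chemical exposure at 37C, cells load CCF4-AM substrate for 2 h at room temperature; activity is the cleaved/uncleaved emission ratio relative to DMSO.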

[4] = TOX21_p53_BLA_p3_viability: Viability Assessment in the Tox21 HCT-116 p53 Agonism Beta-lactamase Assay, Phase 3 (AID 2283593);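 note: cells exposed to compound for 16 h before reading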
How it was run: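 HCT-116 cells (4000/well) rested 5 h at 37C, then got DMSO compounds by pin tool (217-fold dilution) for 16 h at 37C, 5% CO2. After the bla read, CellTiter-Glo was added and luminescence read at 30 min, room temperature.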

[5] = TOX21_p53_BLA_p4_viability: Viability Assessment in the Tox21 HCT-116 p53 Agonism Beta-lactamase Assay, Phase 4 (AID 2283597);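 note: hits lower the luminescence signal meaning cytotoxicity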
How it was run: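 Compound exposure of HCT116 cells lasts 16 h at 37C, 5% CO2, with DMSO stocks diluted 217-fold. Cellular ATP is then quantified by CellTiter-Glo luminescence after 30 min at room temperature.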

[6] = molecular target: Cellular tumor antigen p53 (Homo sapiens) (UniProt P04637); assay: TOX21_p53_BLA_p5_ratio: Tox21 HCT-116 p53 Agonism Beta-lactamase Assay, Ratio, Phase 5 (AID 2283599)
How it was run: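 HCT-116 cells carrying a p53-inducible beta-lactamase reporter were seeded at 4000 cells/well and dosed after 5 h with compound in DMSO (217-fold dilution). After 16 h at 37C, CCF4-AM substrate was added for 2 h, and the 460/530 nm emission ratio was scored as gain-of-signal versus DMSO.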

[7] = TOX21_p53_BLA_p5_viability: Viability Assessment in the Tox21 HCT-116 p53 Agonism Beta-lactamase Assay, Phase 5 (AID 2283600)
How it was run: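 Counter-readout for cytotoxicity: ATP-dependent luminescence from CellTiter-Glo, read in the beta-lactamase wells after 30 min at RT, following a 16 h compound exposure at 37C.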

[8] = molecular target: Cellular tumor antigen p53 (Homo sapiens) (UniProt P04637); assay: TOX21_p53_BLA_p3_ratio: Tox21 HCT-116 p53 Agonism Beta-lactamase Assay, Ratio, Phase 3 (AID 2283596)
How it was run: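 HCT116 p53-bla cells (4000/well) given compound in DMSO (217-fold dilution) after 5 h, incubated 16 h at 37C. CCF4-AM substrate 2 h at room temperature; 460/530 nm emission ratio, gain fitted against DMSO.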

Structure (SMILES): COC(=O)C=C(C)CCC=C(C)C
- outcome [1]: inactive
- outcome [2]: inactive
- outcome [3]: inactive
- outcome [4]: inactive
- outcome [5]: inactive
- outcome [6]: inactive

Structure (SMILES): O=[N+]([O-])c1ccc(O)cc1C(F)(F)F
- outcome [1]: inactive
- outcome [2]: inactive
- AC50 [3]: 28.2 µM (active)
- outcome [4]: inactive
- outcome [5]: inactive
- AC50 [6]: 30.7 µM (active)
- outcome [7]: inactive

Structure (SMILES): CCCCCC(=O)CC
- outcome [1]: inactive
- outcome [2]: inactive
- outcome [3]: inactive
- outcome [4]: inactive
- outcome [8]: inactive
- outcome [6]: inactive
- outcome [7]: inactive

Structure (SMILES): CCO/C=C1\N=C(c2ccccc2)OC1=O
- outcome [1]: inactive
- outcome [2]: inactive
- outcome [3]: inactive
- outcome [4]: inactive
- outcome [8]: inactive
- outcome [6]: inactive

Structure (SMILES): CCc1cc(Cc2cc(CC)cc(C(C)(C)C)c2O)c(O)c(C(C)(C)C)c1
- outcome [1]: inactive
- AC50 [2]: 4.87 µM (active)
- AC50 [3]: 14.9 µM (active)
- AC50 [4]: 16.1 µM (active)
- AC50 [5]: 5.48 µM (active)
- AC50 [6]: 29.3 µM (active)
- AC50 [7]: 20.1 µM (active)

Structure (SMILES): C=C(C)C(=O)OCC(CC)(COC(=O)C(=C)C)COC(=O)C(=C)C
- outcome [1]: inactive
- outcome [2]: inactive
- outcome [3]: inactive
- outcome [4]: inactive
- outcome [5]: inactive
- outcome [6]: inactive

Structure (SMILES): CC(CN=Cc1ccccc1O)N=Cc1ccccc1O (configuration not stated)
- outcome [1]: inactive
- outcome [2]: inactive
- outcome [3]: inactive
- outcome [4]: inactive
- outcome [8]: inactive
- outcome [6]: inactive

Structure (SMILES): CC(=O)O[C@@H]1CC2CCC1(C)C2(C)C (some centres not stated)
- outcome [1]: inactive
- outcome [2]: inactive
- outcome [3]: inactive
- outcome [4]: inactive
- outcome [8]: inactive
- outcome [6]: inactive
- outcome [7]: inactive

Structure (SMILES): O=C1OC(=O)c2c(Cl)c(Cl)c(Cl)c(Cl)c21
- outcome [1]: inactive
- outcome [2]: inactive
- outcome [3]: inactive
- outcome [4]: inactive
- outcome [8]: inactive
- outcome [6]: inactive
- outcome [7]: inactive

Structure (SMILES): O=C(O)CNc1ccccc1
- outcome [1]: inactive
- outcome [2]: inactive
- outcome [3]: inactive
- outcome [4]: inactive
- outcome [8]: inactive
- outcome [6]: inactive
- outcome [7]: inactive

Structure (SMILES): C=C(CC(=O)O)C(=O)O
- outcome [1]: inactive
- outcome [2]: inactive
- outcome [3]: inactive
- outcome [4]: inactive
- outcome [8]: inactive
- outcome [6]: inactive
- outcome [7]: inactive

Structure (SMILES): CCOC(=O)COC(=O)c1cc(Oc2ccc(C(F)(F)F)cc2Cl)ccc1[N+](=O)[O-]
- outcome [1]: inactive
- outcome [2]: inactive
- outcome [3]: inactive
- outcome [4]: inactive
- outcome [5]: inactive
- outcome [7]: inactive

Structure (SMILES): CCOCCOCCOCC
- outcome [1]: inactive
- outcome [2]: inactive
- outcome [3]: inactive
- outcome [4]: inactive
- outcome [6]: inactive

Structure (SMILES): Brc1ccc(Br)c(Br)c1
- outcome [1]: inactive
- outcome [2]: inactive
- outcome [3]: inactive
- outcome [4]: inactive
- outcome [8]: inactive
- outcome [6]: inactive
- outcome [7]: inactive

Structure (SMILES): CC(=O)c1c(C)c([N+](=O)[O-])c(C(C)(C)C)c([N+](=O)[O-])c1C
- outcome [1]: inactive
- outcome [2]: inactive
- outcome [3]: inactive
- outcome [4]: inactive
- outcome [5]: inactive
- outcome [6]: inactive
- outcome [7]: inactive

Structure (SMILES): COc1ccc(CCC(C)=O)cc1
- outcome [1]: inactive
- outcome [2]: inactive
- outcome [3]: inactive
- outcome [4]: inactive
- outcome [8]: inactive
- outcome [6]: inactive

Structure (SMILES): COCCOC(=O)c1ccccc1C(=O)OCCOC
- outcome [1]: inactive
- outcome [2]: inactive
- outcome [3]: inactive
- outcome [4]: inactive
- outcome [8]: inactive
- outcome [6]: inactive
- outcome [7]: inactive

Structure (SMILES): CCOC(=O)c1ccc(N)cc1
- outcome [1]: inactive
- outcome [2]: inactive
- outcome [3]: inactive
- outcome [4]: inactive
- outcome [8]: inactive
- outcome [6]: inactive

Structure (SMILES): Cc1ccc2c(c1)C(=O)OC2=O
- outcome [1]: inactive
- outcome [2]: inactive
- outcome [3]: inactive
- outcome [4]: inactive
- outcome [5]: inactive
- outcome [6]: inactive
- outcome [7]: inactive

Structure (SMILES): CCCC1O[C@@H]2C[C@H]3[C@@H]4CCC5=CC(=O)C=C[C@]5(C)[C@H]4[C@@H](O)C[C@]3(C)[C@]2(C(=O)CO)O1 (some centres not stated)
- outcome [1]: inactive
- outcome [2]: inactive
- outcome [3]: inactive
- outcome [4]: inactive
- outcome [5]: inactive
- outcome [6]: inactive
- outcome [7]: inactive

Structure (SMILES): CCOC(=O)C1OC1c1ccccc1 (configuration not stated)
- outcome [1]: inactive
- outcome [2]: inactive
- outcome [3]: inactive
- outcome [4]: inactive
- outcome [8]: inactive
- outcome [6]: inactive
- outcome [7]: inactive

Structure (SMILES): C=C(C)C(=O)OCCOCCOCCOC(=O)C(=C)C
- outcome [1]: inactive
- outcome [2]: inactive
- outcome [3]: inactive
- outcome [4]: inactive
- outcome [8]: inactive
- outcome [6]: inactive
- outcome [7]: inactive

Structure (SMILES): CCC(C)S (configuration not stated)
- outcome [1]: inactive
- outcome [2]: inactive
- outcome [3]: inactive
- outcome [4]: inactive
- outcome [6]: inactive
- outcome [7]: inactive

Structure (SMILES): O=C(O)CCCCCCCCC(=O)O
- outcome [1]: inactive
- outcome [2]: inactive
- outcome [3]: inactive
- outcome [4]: inactive
- outcome [5]: inactive
- outcome [6]: inactive
- outcome [7]: inactive

Structure (SMILES): CCCCCC(C=O)=Cc1ccccc1
- outcome [1]: inactive
- outcome [2]: inactive
- outcome [3]: inactive
- outcome [4]: inactive
- outcome [8]: inactive
- outcome [6]: inactive

Structure (SMILES): Cc1[nH]c(=O)c(C#N)cc1-c1ccncc1
- outcome [1]: inactive
- outcome [2]: inactive
- outcome [3]: inactive
- outcome [4]: inactive
- outcome [8]: inactive
- outcome [6]: inactive
- outcome [7]: inactive

Structure (SMILES): CCCCCCCCCCCC(=O)OC[C@@H](O)[C@H]1OC[C@H](O)[C@H]1O
- outcome [1]: inactive
- outcome [2]: inactive
- outcome [3]: inactive
- outcome [4]: inactive
- outcome [6]: inactive
- outcome [7]: inactive

Structure (SMILES): COC(=O)c1ccc(C)cc1C1=NC(C)(C(C)C)C(=O)N1 (configuration not stated) (tested in a mixture with another compound)
- outcome [1]: inactive
- outcome [2]: inactive
- outcome [3]: inactive
- outcome [8]: inactive
- outcome [5]: inactive
- outcome [7]: inactive

Structure (SMILES): C=CCOC(=O)CCCCCC
- outcome [1]: inactive
- outcome [2]: inactive
- outcome [8]: inactive
- outcome [5]: inactive
